Screening results as filed in PubChem BioAssay.
A selection: hits, their analogues and other compounds. The true share with any hit is near 7%.
ADAM17 inh – ADAM17 inhibitors, primary screen, biochemical, QFRET; inhibition, % at 6.95 µM; Disintegrin and metalloproteinase domain-containing protein 17 (Homo sapiens), P78536; 0.83% of 370,000 active; AID 720648, 2013; recombinant ADAM17, EDANS/DABCYL FRET peptide cleavage;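 active means inhibition above the mean of compounds lying between control limits plus 3 SD, set per campaign, cut at about 8.5% in these data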;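 further: 0% = DMSO-only wells as the low control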
ADAM10 inh – human ADAM10 inhibitors, primary screen, biochemical, QFRET, HTS. Disintegrin and metalloproteinase domain-containing protein 10 (Homo sapiens), O14672. recombinant ADAM10, EDANS/DABCYL FRET peptide cleavage, 3 h. inhibition, % at 7 µM. 0.62% of 370,000 active. AID 720582, 2013;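 active means inhibition above a per-campaign cutoff equal to the mean of compounds falling between control-based bounds plus 3 SD, cut at about 20% in these data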;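 further: 0% = DMSO wells while the 100% control is not disclosed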
KLK7 zymogen act – proKLK7 zymogen activators, primary screen, biochemical, fluorescence intensity; purified proKLK7, EDANS-DABCYL substrate fluorescence; 100% is mature enzyme control, 0% vehicle; activation, % at 7 µM; 0.9% of 370,000 active; AID 652039, 2013;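 active means activation above the mean of all tested compounds plus 3 SD, computed per campaign excluding outliers beyond control limits, cut at about 13% in these data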
Target sequence (P49862 whole entry, looked up): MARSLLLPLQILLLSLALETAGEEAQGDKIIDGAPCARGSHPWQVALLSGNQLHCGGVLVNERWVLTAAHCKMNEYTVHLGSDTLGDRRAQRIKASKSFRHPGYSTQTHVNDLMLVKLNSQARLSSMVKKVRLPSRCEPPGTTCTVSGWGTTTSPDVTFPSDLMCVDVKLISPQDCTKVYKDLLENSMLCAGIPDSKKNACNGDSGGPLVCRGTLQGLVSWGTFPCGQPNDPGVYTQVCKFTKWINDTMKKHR
rCAG RNA binder – binders of r(CAG) RNA repeats, primary screen, biochemical, fluorescence; r(CAG) RNA repeat, TO-PRO-1 dye displacement fluorescence; inhibition, % at 3 µM; 1.3% of 370,000 active; AID 651821, 2012;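 active means inhibition above the plate cutoff, the mean of all test compounds on that plate plus 3 SD, cut at about 35% in these data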;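 further: 0% = DMSO alone and 100% = 100 µM mitoxantrone as full dye displacement; higher means more dye released from RNA so lower well fluorescence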
GRIN3A LBD mod – binders of NR3A ligand-binding domain, primary screen, biophysical, differential scanning fluorimetry, uHTS; Glutamate receptor ionotropic, NMDA 3A (GRIN3A) ligand-binding domain; NR3A LBD differential scanning fluorimetry, Tm shift; 0% = protein alone, 100% = glycine-bound protein; Tm shift relative to glycine control, % at 25 µM; 2.5% of 340,000 active;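 active means melting temperature shift of at least 10% of the positive control shift, at one fixed dose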
AHR activator – AHR activators, primary screen, cell-based, luminescence, luciferase reporter, human; 2.5% of 320,000 active; Aryl hydrocarbon receptor (Homo sapiens), P35869; AHR-responsive luciferase reporter cells; activation, % at 5 µM; in the data active means activation above about 47%;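 further: 0% = vehicle wells and 100% = reference agonist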
* marks the source's active call; other numbers are inactive results; i = inactive; nt = no result given.

SMILES	ADAM17 inh	ADAM10 inh	KLK7 zymogen act	rCAG RNA binder	GRIN3A LBD mod	AHR activator
C=CCN=C1NC(c2ccccc2C(F)(F)F)C(C(=O)OC)=C(C)N1Cc1cccc(C(F)(F)F)c1 (configuration not stated)	-2	0	0	-1	nt	nt
O=C(NC(=S)Nc1nc(-c2cccc([N+](=O)[O-])c2)cs1)c1cc(Cl)ccc1Cl	-28	-15	0	4	11*	0
COc1ccc(/C=C2\SC(=NCc3ccccc3)NC2=O)cc1	-2	-7	0	8	17*	14
COc1cccc(N2CCN(CC(=O)Nc3ccccc3C(=O)NCCc3ccccc3)CC2)c1	2	-8	0	5	-5	39
CN(C(=O)c1ccc(NC(=O)Cc2cccc(NC(=O)C3CCCN(C(=O)CCc4ccccc4)C3)c2)cc1)C1CCCC1 (configuration not stated)	3	12	0	1	22*	-1
Oc1cccc(Nc2c3ccccc3nc3ccccc23)c1	-471	i	2	9	-1	5
COc1cccc(-c2nn[nH]n2)c1O	3	9	0	1	1	-1
C(=N\Nc1nc(-c2ccccc2)cs1)/c1cccs1	-1	6	0	15	-8	60*
COC(=O)c1ccc(N2C(=O)CC(SCCN)C2=O)cc1 (configuration not stated)	-9	-12	0	0	12*	1
Nc1ccc2c(c1)C(=NO)c1cc([N+](=O)[O-])ccc1-2	1	1	-1	11	28*	nt
COc1cccc([C@@H]2CC=C(C(=O)O)[C@H](c3ccc(C)cc3)N2S(=O)(=O)c2ccc(C)cc2)c1	-1	-1	0	30	1	1
C#CCOc1ccc(C2C3=C(CC(C)(C)CC3=O)N(CC(=O)O)C3=C2C(=O)CC(C)(C)C3)cc1OC	-9	-30	0	5	-1	6
Cc1ccc(CNC(=O)Cn2nnc(C(=O)Nc3cc(C)ccc3C)c2N)cc1	-5	-10	0	2	15*	8
CC(C)CN(CC(C)C)C(=O)c1ccc2c(c1)NC(=O)C(C)(C)O2	1	-6	0	-2	nt	nt
NC(=O)[C@H]1CC2(CC(c3cccc(NC(=O)CC(c4ccccc4)c4ccccc4)c3)=NO2)CN1C(=O)C(c1ccccc1)c1ccccc1 (some centres not stated)	13*	19	0	25	3	-4
Cc1[nH]c2ccccc2c1CCN(Cc1cccs1)C(=O)Nc1cccc2c1OCO2	3	10	0	5	nt	nt
COc1ccc(/C=C2\SC(=S)N(CCC(=O)Nc3ccc(O)cc3)C2=O)cc1	-3	-4	0	5	15*	-3
C[C@@H](c1ccccc1)N1C[C@@H](COCc2ccccc2)Oc2cc(N3CC[C@@H](O)C3)ccc2S1(=O)=O	7	10	0	8	nt	nt
CC(=O)Nc1ccc(S(=O)(=O)N(C)CC(=O)OCC(=O)NNC(=O)c2ccccc2F)cc1	-4	-1	0	1	18*	2
O=C(Nc1nc2ncccn2c1-c1ccccc1)c1ccc(F)cc1	-53	-186	6	2	nt	nt
CCc1c(C)c(C#N)c2[nH]c3ccccc3n2c1=S	-72	-186	3	19	11*	59*
Cc1ccc(NC(=O)OC2CC3CC2[C@H]2CCCCN2[C@H]3Cc2ccccc2)cc1 (some centres not stated)	0	1	0	1	nt	nt
Cc1ccc(OCC(=O)NNC(=O)C2CCN(c3ncnc4sc(C)c(C)c34)CC2)cc1	-2	3	0	-5	-3	3
CC(C)(C)S(=O)(=O)N1C[C@@H]2CC/C=C\C/C=C\2[C@H]1CCO	2	-3	0	2	-1	nt
C=CCn1c(SCC(=O)Nc2ccccc2OCC)nnc1-c1ccc(C(C)(C)C)cc1	6	5	0	0	nt	nt
CC(=O)c1ccc(NCCCN2CCC(C(O)(c3ccccc3)c3ccccc3)CC2)cc1	3	3	0	0	nt	nt
Cc1nn(-c2ccccc2)c(C)c1N	0	0	-1	-4	-2	-1
O=C(CSc1ccc(Br)cc1)Nc1ccc(N2CCOCC2)cc1	-2	0	1	-2	1	1
